The text below walks through data of PubChem BioAssay (NCATS).

Structures are written as SMILES. Where “and” joins values, the source holds several entries; their conditions need not be identical. Equal entries are not always repeated. Records with an inconclusive call do not appear. A structure can be active in one record and inactive in another. Calls of active or inactive are those of the source. Unless noted, calls follow the shape of the dose curve; as a rule, active = well fitted curve in the direction sought with a large enough effect; inconclusive = small, poorly fitted or top-dose-only effect, or another doubt; inactive = no such curve, though single readings can be large; an effect the other way counts as inactive or inconclusive.

Test [1] is described as follows: AP1 Signaling Pathway (AID 357; active = well fitted curve in either direction with a large enough effect, not every such curve was filed as active;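 also: ME-180 reporter cells stimulated with EGF at its EC50 level; % is scaled to controls: 0 for no effect and ±100 for the full control effect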). Summed up: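 Read-out was the 460nm/530nm emission ratio (excitation 405nm) after CCF4 loading for 2.5 hours at room temperature. Cells carried an AP-1-driven beta-lactamase reporter, were stimulated with EC50 EGF plus compound for 5 hours, and AC50 values came from titrations.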
Test [2] addresses Cytochrome P450 1A2 (Homo sapiens) (UniProt P05177). The test can be described thus: p450-cyp1a2 (AID 410; calls by dose curve; also: potency is read from the fitted curve at half-maximal effect). In short, it runs like this: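 Luminescent readout of luciferin formed from Luciferin-ME by human CYP1A2; data normalized against complete inhibition by 57 uM furafylline. Enzyme 20nM, substrate 100uM at Km, 100mM KPO4 buffer, 60 min reaction at room temperature.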
Test [3] can be described thus: Stat Signaling Pathway (AID 446; active = well fitted curve in either direction with a large enough effect, not every such curve was filed as active;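 also: ME-180 cervical cancer cells given 40 pM IL-6 alongside compound; SIE-controlled beta-lactamase reporter measured as 460/530 nm FRET emission ratio; % is scaled to controls: 0 for no effect and ±100 for the full control effect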). In short, it runs like this:
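Reporter line: ME-180 cervical carcinoma, SIE-beta-lactamase. Treatment: compound with 40 pM IL-6, 5 hrs, 37 C, in low-serum OPTI-MEM with 10 mM HEPES pH 7.3. Detection: 460/530 nm fluorescence.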

Test [4] has as its target Glucocorticoid receptor (Homo sapiens) (UniProt P04150). As to the kind of experiment: GR-GFP Redistribution (AID 450;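 active = compounds whose dose series gives a full or clear partial fitted curve of increased nuclear translocation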; also: potency is read from the fitted curve at half-maximal effect). Conditions: U2OS GR-GFP nuclear translocation, laser cytometry, 2 h.
The target is the same in test [5]. As to the kind of experiment: GR-EFC Redistribution (AID 451; calls by dose curve; also: potency is read from the fitted curve at half-maximal effect). The settings on record: CHO-K1 GR-EFC translocation, beta-gal luminescence, 2 h. Summed up:
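Translocation of GR-ED fusion to nuclear EA restores b-gal, read by luminescence after 1 h room-temperature detection. Engineered CHO-K1 biosensor cells, 1,000/well, exposed 2 h at 37 C to titrations up to 46 uM final.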

Test [6] has as its target Mitogen-activated protein kinase 10 (Mus musculus) (UniProt Q61831). The test can be described thus: JNK3 AlphaScreen Assay (AID 530; active = well fitted curve in either direction with a large enough effect, not every such curve was filed as active;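 also: kinase came from lysate of stimulated human HepG2 cells; signal reports phosphorylation of biotinylated GST-cJun 1-79 at Ser73 with 10 µM ATP; % is scaled to controls: 0 for no effect and ±100 for the full control effect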). In short, it runs like this: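 Compound titrations were preincubated 15 minutes at room temperature with substrate, antibody and pre-activated JNK3-containing HepG2 lysate. Reactions were started with 10 uM ATP and stopped with EDTA-containing bead buffer for AlphaScreen detection.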
(In general: Alpha assays give light when donor and acceptor beads are brought close together.)

Test [7] deals with 3',5'-cyclic-AMP phosphodiesterase 4B (Homo sapiens) (UniProt Q07343). The test can be described thus: qHTS Assay for Inhibitors of PDE-IV (AID 607; active = well fitted activation curve with a large enough effect in the main read-out, with a control signal flat, not every such curve was filed as active; also: % of control where 0% means no effect). Summed up:
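Cell-based read-out of cAMP via a modified cyclic nucleotide-gated channel and membrane potential dye (535/590 nm) in HEK293 cells expressing PDE4 endogenously. Compounds tested up to 22.9 uM final; 100 uM RO 20-1724 reference.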
For orientation: Quantitative high-throughput screening tests each substance at several concentrations.

In test [8] the target is Ubiquitin carboxyl-terminal hydrolase 1 (Homo sapiens) (UniProt O94782). As to the kind of experiment: Inhibitors of USP1/UAF1: Pilot qHTS (AID 504865).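 Also: rhodamine fluorescence freed from ubiquitin-rhodamine substrate followed over time; top concentration of the series differs between compounds; % is scaled to controls: 0 for no effect and ±100 for the full control effect; nearly all actives have a fitted effect of over 35% in size.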 Summed up:
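Deubiquitinase activity followed as kinetic rhodamine fluorescence release from 150 nM Ub-Rho. 1 nM USP1/UAF1 with compound, after 15 min room-temperature preincubation, in HEPES pH 7.8 buffer containing TCEP, EDTA, BSA and Tween-20.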

In test [9] the target is Cytochrome P450 3A4 (Homo sapiens) (UniProt P08684). The test can be described thus: qHTS Assay for Inhibitors and Substrates of Cytochrome P450 3A4 (AID 884). Also: nearly all actives have a fitted effect of over 50% in size. Also: potency is read from the fitted curve at half-maximal effect. Summed up:
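20 nM human CYP3A4 with 25 uM Luciferin-PPXE (at KM) in 200 mM KPO4, preincubated 10 min with compound; NADPH regeneration started a 60 min RT reaction. Luciferin detected by luminescence, normalized to 57 uM ketoconazole as full inhibition.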

For test [10] the target is unchanged. The test can be described thus: qHTS Assay for Activators of Cytochrome P450 3A4 (AID 885). Also: nearly all actives have a fitted effect of over 65% in size. Summed up:
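Signal was normalized against complete inhibition by 57 uM ketoconazole. The reaction used 20nM CYP3A4 with 25uM Luciferin-PPXE, 10-min compound preincubation and a 60-min NADPH-supported step at RT.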

The test system of test [11] is Zika virus NS2B-NS3 protease (linked construct). The test can be described thus: Primary screen NINDS Rhodamine qHTS for Zika virus inhibitors (AID 1347160). Also: % is scaled to controls: 0 for no effect and ±100 for the full control effect; nearly all actives have a fitted effect of over 55% in size. In short, it runs like this: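 In 10 mM Tris-HCl pH 8.0 containing 0.01% Tween 20, linked NS2B-NS3 protease (25 nM final) is exposed to test compounds for 15 min. Cleavage of 1.5 microM Rhodamine110 substrate is tracked by fluorescence over 15 min.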

Test [12] in a line: OV-KATE Cancer Cell Toxicity qHTS against the NCATS CANVASS Library (AID 1347345). Also: % is scaled to controls: 0 for no effect and ±100 for the full control effect. Summed up: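 In this cytotoxicity screen, 1000 cells per well rested 4 hours, then received compound (11 concentrations) for a 72-hour incubation; an ATP-dependent luminescent signal (CellTiter-Glo) was the endpoint.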
Test [13] can be described thus: Confirmatory qHTS for VERO E6 Cytotoxicity Assay: Counterscreen for SARS-CoV-2 CPE Assay (AID 1508605; calls by dose curve; also: % is scaled to controls: 0 for no effect and ±100 for the full control effect; nearly all actives have a fitted effect of over 60% in size).
Test [14] has as its target Nuclear receptor subfamily 1 group I member 3 (Homo sapiens) (UniProt Q14994). The test can be described thus: Primary qHTS for antagonist of constitutive androstane receptor (CAR) against the NCATS DSHEA and TCM libraries (AID 1794836).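 Also: HepG2 cells stably expressing hCAR with CYP2B6 luciferase reporter stimulated by CITCO.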 In short, it runs like this:
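Antagonist mode: CAR reporter luminescence (ONE-Glo) in HepG2-CYP2B6-hCAR cells stimulated with 48 uM CITCO (final) over 24 h at 37 C, compounds titrated; viability read first by CellTiter-Fluor fluorescence.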

Test [15] in a line: KB-8-5-11 P-gp reporter qHTS against the NCATS DSHEA and TCM libraries (AID 1919977). Also: 0% is about no effect. In short, it runs like this: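 CellTiter-Glo luminescence measured viability after ~72 h exposure (37C, 5% CO2) of KB-8-5-11 cervical adenocarcinoma cells overexpressing P-gp. Colchicine was omitted during assay. Substances were tested as titrations.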
Test [16] is described as follows: qHTS profiling of the MIPE4 collection as inhibitors of Plasmodium falciparum (3D7) proliferation (AID 743344; call rule not given here;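 also: scaled between DMSO vehicle wells and 0.29 µM artemisinin as full inhibition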). The settings on record: P. falciparum 3D7 in erythrocytes, SYBR Green DNA fluorescence, 72 h; at 28.5 µM (top of the series) unless noted. In short, it runs like this:
(§1)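 Erythrocytes infected with P. falciparum (0.3% parasitemia, 2.5% hematocrit) incubated with compounds 72 h at 37 C, 5% CO2. Lysis with saponin/Triton buffer containing SYBR Green I, overnight at room temperature in the dark; DNA fluorescence (485/535 nm) normalised to 0.29 uM artemisinin and DMSO.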

A short description of test [17]: qHTS profiling of the MIPE4 collection as inhibitors of Plasmodium falciparum (DD2) proliferation (AID 743345; call rule not given here). Conditions: P. falciparum Dd2 in erythrocytes, SYBR Green DNA, 72 h; at 28.5 µM (top of the series) unless noted. In short, it runs like this: as §1
Test [18] can be described thus: qHTS profiling of the MIPE4 collection as inhibitors of Plasmodium falciparum (DD2) proliferation (Rep 2) (AID 743346; call rule not given here). Conditions: P. falciparum Dd2 in erythrocytes, SYBR Green DNA, 72 h; at 28.5 µM (top of the series) unless noted. In short, it runs like this: as §1
The nature of test [19]: qHTS profiling of the MIPE4 collection as inhibitors of Plasmodium falciparum (HB3) proliferation (AID 743347; call rule not given here;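 also: plate controls were DMSO vehicle wells for no effect and artemisinin wells for full effect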). The settings on record: P. falciparum HB3 in erythrocytes, SYBR Green DNA, 72 h; at 28.5 µM (top of the series) unless noted. Summed up:
as §1

Test [20] is described as follows: Confirmatory qHTS for activators (rescue) of SARS-CoV-2 Cytopathic Effect (CPE) (AID 1508606; calls by dose curve; also: potency is read from the fitted curve at half-maximal effect; nearly all actives have a fitted effect of over 70% in size).

Sequence of Cytochrome P450 3A4 (Homo sapiens) (P08684 whole entry, looked up): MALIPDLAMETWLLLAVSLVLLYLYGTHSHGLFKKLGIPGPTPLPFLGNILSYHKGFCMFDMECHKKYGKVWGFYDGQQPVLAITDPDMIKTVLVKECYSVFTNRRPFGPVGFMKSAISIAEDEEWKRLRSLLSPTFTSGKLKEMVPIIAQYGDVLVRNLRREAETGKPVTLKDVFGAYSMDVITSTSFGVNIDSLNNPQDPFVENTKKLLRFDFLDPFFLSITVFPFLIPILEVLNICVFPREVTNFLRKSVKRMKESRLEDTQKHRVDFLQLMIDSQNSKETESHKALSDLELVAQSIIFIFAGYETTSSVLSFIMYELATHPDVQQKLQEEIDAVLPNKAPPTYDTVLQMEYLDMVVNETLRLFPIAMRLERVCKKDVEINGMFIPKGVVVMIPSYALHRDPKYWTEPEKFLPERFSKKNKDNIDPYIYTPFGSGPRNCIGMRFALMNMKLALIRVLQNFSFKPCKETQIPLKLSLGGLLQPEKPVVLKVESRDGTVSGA
Sequence of Ubiquitin carboxyl-terminal hydrolase 1 (Homo sapiens) (O94782 whole entry, looked up): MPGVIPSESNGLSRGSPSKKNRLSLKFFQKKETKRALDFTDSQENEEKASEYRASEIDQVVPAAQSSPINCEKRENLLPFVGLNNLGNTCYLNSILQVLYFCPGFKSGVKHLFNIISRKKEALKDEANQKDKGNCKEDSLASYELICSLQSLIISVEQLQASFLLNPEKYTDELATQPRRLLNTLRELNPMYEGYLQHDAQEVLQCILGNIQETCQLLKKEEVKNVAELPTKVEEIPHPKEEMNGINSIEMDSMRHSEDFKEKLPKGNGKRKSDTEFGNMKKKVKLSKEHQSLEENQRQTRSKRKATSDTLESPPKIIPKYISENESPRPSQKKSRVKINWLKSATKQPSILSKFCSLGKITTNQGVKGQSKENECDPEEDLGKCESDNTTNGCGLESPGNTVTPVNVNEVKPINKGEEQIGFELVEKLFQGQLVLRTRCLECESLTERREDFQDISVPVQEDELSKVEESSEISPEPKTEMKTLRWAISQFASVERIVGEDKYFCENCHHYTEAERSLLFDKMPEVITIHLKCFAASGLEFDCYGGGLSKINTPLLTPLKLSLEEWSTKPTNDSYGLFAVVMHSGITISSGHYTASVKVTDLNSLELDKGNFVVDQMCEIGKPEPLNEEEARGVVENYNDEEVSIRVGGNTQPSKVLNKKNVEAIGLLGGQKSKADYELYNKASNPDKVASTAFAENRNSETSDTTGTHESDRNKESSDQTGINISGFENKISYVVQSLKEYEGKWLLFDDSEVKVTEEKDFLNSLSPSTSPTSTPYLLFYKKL
Sequence of 3',5'-cyclic-AMP phosphodiesterase 4B (Homo sapiens) (Q07343 whole entry, looked up): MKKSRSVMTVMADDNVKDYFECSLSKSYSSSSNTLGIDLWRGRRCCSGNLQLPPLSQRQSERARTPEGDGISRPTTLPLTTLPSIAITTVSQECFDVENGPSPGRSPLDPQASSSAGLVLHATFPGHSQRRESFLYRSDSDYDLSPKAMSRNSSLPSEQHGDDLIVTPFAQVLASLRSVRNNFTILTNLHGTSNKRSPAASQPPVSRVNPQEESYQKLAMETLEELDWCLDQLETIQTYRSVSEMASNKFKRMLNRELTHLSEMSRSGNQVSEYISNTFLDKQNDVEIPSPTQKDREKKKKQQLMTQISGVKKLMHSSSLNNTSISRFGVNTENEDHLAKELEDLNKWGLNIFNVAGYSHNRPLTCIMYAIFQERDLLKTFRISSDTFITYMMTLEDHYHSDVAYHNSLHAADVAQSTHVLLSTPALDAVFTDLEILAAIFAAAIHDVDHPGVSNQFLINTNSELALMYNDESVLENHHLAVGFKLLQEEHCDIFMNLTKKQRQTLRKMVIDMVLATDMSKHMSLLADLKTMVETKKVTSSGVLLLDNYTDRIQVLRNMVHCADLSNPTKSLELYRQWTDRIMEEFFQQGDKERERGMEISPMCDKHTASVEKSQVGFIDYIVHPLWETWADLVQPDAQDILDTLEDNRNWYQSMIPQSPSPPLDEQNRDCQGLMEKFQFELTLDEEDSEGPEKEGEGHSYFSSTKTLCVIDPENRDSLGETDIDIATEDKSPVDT
Sequence of Cytochrome P450 1A2 (Homo sapiens) (P05177 whole entry, looked up): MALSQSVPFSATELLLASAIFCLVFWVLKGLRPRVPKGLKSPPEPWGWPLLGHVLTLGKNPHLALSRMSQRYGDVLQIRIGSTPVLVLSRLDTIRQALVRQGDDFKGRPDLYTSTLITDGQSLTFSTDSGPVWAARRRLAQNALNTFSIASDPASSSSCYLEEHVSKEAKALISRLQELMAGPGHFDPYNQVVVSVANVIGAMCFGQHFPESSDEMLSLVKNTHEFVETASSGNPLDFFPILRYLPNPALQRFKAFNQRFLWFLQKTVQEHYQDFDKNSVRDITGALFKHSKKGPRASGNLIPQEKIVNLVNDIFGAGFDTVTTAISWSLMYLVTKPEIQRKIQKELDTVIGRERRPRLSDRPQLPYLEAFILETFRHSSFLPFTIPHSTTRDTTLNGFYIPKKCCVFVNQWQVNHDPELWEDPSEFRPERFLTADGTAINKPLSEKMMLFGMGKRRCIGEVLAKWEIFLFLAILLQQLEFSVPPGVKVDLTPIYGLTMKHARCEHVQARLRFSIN
Sequence of Glucocorticoid receptor (Homo sapiens) (P04150 whole entry, looked up): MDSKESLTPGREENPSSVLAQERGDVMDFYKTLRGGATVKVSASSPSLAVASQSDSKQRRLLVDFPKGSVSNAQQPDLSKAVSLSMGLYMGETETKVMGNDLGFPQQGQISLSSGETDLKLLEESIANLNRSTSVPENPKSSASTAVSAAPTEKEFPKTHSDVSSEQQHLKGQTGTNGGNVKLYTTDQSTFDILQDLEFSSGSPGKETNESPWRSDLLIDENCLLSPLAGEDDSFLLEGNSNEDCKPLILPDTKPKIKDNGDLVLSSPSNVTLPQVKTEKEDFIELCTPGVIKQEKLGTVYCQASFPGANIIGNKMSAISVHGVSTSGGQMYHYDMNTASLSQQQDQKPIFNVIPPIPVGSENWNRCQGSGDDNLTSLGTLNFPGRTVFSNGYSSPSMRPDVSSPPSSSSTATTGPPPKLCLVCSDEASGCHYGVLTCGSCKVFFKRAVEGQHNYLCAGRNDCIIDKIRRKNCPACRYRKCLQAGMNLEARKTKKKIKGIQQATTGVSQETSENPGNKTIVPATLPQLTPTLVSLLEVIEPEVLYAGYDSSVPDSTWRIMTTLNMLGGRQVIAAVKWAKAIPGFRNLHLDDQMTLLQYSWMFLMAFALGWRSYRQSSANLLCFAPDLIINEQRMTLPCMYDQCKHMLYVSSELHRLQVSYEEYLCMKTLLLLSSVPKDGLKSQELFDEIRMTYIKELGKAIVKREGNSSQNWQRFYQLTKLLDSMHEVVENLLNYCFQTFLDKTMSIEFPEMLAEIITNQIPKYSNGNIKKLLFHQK
Sequence of Nuclear receptor subfamily 1 group I member 3 (Homo sapiens) (Q14994 whole entry, looked up): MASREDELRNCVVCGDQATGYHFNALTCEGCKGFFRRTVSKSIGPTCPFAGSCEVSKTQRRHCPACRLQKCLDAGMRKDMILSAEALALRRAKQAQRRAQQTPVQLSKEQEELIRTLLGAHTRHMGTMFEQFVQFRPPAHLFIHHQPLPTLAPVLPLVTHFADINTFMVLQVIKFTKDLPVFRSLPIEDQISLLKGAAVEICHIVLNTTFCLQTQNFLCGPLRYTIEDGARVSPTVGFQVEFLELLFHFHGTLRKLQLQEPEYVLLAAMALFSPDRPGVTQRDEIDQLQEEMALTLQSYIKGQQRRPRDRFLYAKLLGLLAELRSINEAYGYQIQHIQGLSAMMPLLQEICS

As for `c1cncc([C@@H]2CCCCN2)c1`, the result in test [1], in test [3] and in test [6] was inactive. The Potency was 5.01 µM (active) and inactive in test [2]; > 20.6 µM (inactive) and > 46 µM (inactive) in test [4]; > 20.6 µM (inactive) and > 46 µM (inactive) in test [5]. Also, the Potency entry in test [7] and in [8] was “inactive” throughout.
For `CN(C)Cc1c[nH]c2ccccc12`, the call in [1], in test [3] and in [6] was inactive. The Potency entry in test [2], in test [7], in test [10], in test [8], in [11] and in [12] was “inactive” throughout. In addition, the Potency was > 20.6 µM (inactive) and > 46 µM (inactive) in test [4]; > 20.6 µM (inactive) and > 46 µM (inactive) in [5]; 15.8 µM (active) in [9].
In the case of `NCCc1ccccc1`, the Potency entry in test [11] and in [12] was “inactive” each time.
Regarding `Cc1cc(O)c2c(c1)O[C@@]1(C)CC[C@H]3C(C)(C)CCCC34CO[C@@H]2[C@H]41` (stereo partly specified), the Potency entry in test [13] was “inactive”.
On to `CCCCCCCC(=O)O`, for which the Potency entry in test [14] was “inactive”. In addition, the compound was classed as inactive in test [15].
`Cc1cn([C@@H]2C[C@@H](O)[C@H](CO)O2)c(=O)[nH]c1=O` had a parasite growth, % of DMSO control in test [16] of 93.3%. The compound further displayed a parasite growth remaining, % of DMSO control (lower = more inhibition) in test [17] of 92.6%. In [18], this compound came in with a parasite growth, % of control (lower = inhibition) of 94.9%. Further, the growth, % of control in [19] was 59.6%.
Regarding `C[N+](C)(C)CCO`, the Potency result in test [10] and in test [14] was “inactive” in each case. Further, the compound was called inactive in test [15].
Regarding `CC(=O)O[C@H]1C[C@@H]2CC[C@H]3[C@H]4C[C@H]([N+]5(C)CCCCC5)[C@@H](OC(C)=O)[C@@]4(C)CC[C@@H]3[C@@]2(C)C[C@H]1[N+]1(C)CCCCC1`, the parasite growth, % of DMSO control in test [16] turned out to be 73.3%. The parasite growth remaining, % of DMSO control (lower = more inhibition) in [17] is 88%. The compound also returned a parasite growth, % of control (lower = inhibition) in test [18] of 58.4%. The compound also returned a growth, % of control in test [19] of 72.7%.
For `COC(=O)C[C@](O)(CCCC(C)(C)O)C(=O)O[C@@H]1C(OC)=C[C@]23CCCN2CCc2cc4c(cc2[C@H]13)OCO4`, the Potency result in test [10] was “inactive”. Moreover, the parasite growth, % of DMSO control in test [16] was 70%. In addition, the parasite growth remaining, % of DMSO control (lower = more inhibition) in test [17] is 85.8%. In test [18], this compound had a parasite growth, % of control (lower = inhibition) of 67.1%. Also, in test [19], the growth, % of control was 76.2%.
Take `CCCCCCCCCCCC(=O)OCC(O)CO` (stereo unspecified): the Potency result in test [14] was “inactive”. Moreover, the compound was classed as inactive in test [15].
For the compound `CCCCCCCCCC(=O)O`, in test [15], the result was inactive.
For `O=S(=O)(c1cccc2c(I)cccc12)N1CCCNCC1`, the Potency result in test [13] is “inactive”.
For `Cc1ccccc1O`, the Potency entry in [9] is “inactive”.
As for `CC(C)(CO)[C@@H](O)C(=O)NCCC(=O)O`, the compound was classed as inactive in test [15].
Consider `CN(C)CCCN1c2ccccc2CCc2ccccc21`, for which, in test [13], the Potency result is “inactive”.
With `OCCCNc1cc(-c2ccnc(Nc3cccc(Cl)c3)n2)ccn1`, the Potency in [20] was 5.62 µM (active).
In the case of `Cc1ccc(C(=O)Nc2cccc(C(F)(F)F)c2)cc1Nc1nc(-c2cccnc2)nc2c1cnn2C`, the Potency in [20] was 1.41 µM (active).
In the case of `O=C(O)/C=C/c1ccccc1`, the call in test [15] was inactive.
On to `CC(=O)[C@H]1CC[C@H]2[C@@H]3CCC4=CC(=O)CC[C@]4(C)[C@H]3CC[C@]12C`, for which the Potency entry in test [9] and in [8] was “inactive” each time. In test [16], this compound registered a parasite growth, % of DMSO control of 38.5%. In test [17], this compound gave a parasite growth remaining, % of DMSO control (lower = more inhibition) of 85%. The parasite growth, % of control (lower = inhibition) in test [18] was 30.4%. The same compound had a growth, % of control in [19] of 31%.
Turning to `O=C1c2c(O)cccc2[C@@H]([C@@H]2O[C@H](CO)[C@@H](O)[C@H](O)[C@H]2O)c2cc(CO)cc(O)c21`, the compound was called inactive in test [15].
In the case of `Clc1ccc2c(c1)N=C(N1CCNCC1)c1ccccc1N2`, in test [13], the Potency entry is “inactive”.
Turning to `CC(C)COC(=O)OCN1C(=O)CN(CCN2CC(=O)N(COC(=O)OCC(C)C)C(=O)C2)CC1=O`, in [10], the Potency entry was “inactive”.
Turning to `C=C1C(=O)[C@@]23C(CC[C@@H]1[C@H]2O)[C@@]12CO[C@]3(O)[C@@H](O)[C@@H]1C(C)(C)CC[C@@H]2O` (stereo partly specified), in test [20], the Potency was 10 µM (active).
For the compound `O=S(=O)(c1cccc2c(Cl)cccc12)N1CCCNCC1`, the Potency result in test [13] was “inactive”.
The compound `C[N+](C)([O-])CCNc1ccc(NCC[N+](C)(C)[O-])c2c1C(=O)c1c(O)ccc(O)c1C2=O` returned a parasite growth, % of DMSO control in test [16] of 49%. In test [18], the parasite growth, % of control (lower = inhibition) is 41.1%. Also, the growth, % of control in test [19] was 60.6%.
`O=c1ccc2c(O)c3ccoc3cc2o1`: in [8], the Potency entry is “inactive”.
